High-throughput results from PubChem.
BAZ2B block – BAZ2B (human) inhibition; AlphaScreen BAZ2B-H3K14Ac peptide displacement; Potency, µM (top dose mostly 114 µM), for the others: at the top dose activity change, negative = inhibition, actives largely listed as inhibitors; 360,000 compounds, 4.4% hits; note: % is set by controls: 0 for no effect and ±100 for the full control effect; nearly all actives have a fitted effect of over 60% in size
Target sequence (Q9UIF8 whole entry, looked up): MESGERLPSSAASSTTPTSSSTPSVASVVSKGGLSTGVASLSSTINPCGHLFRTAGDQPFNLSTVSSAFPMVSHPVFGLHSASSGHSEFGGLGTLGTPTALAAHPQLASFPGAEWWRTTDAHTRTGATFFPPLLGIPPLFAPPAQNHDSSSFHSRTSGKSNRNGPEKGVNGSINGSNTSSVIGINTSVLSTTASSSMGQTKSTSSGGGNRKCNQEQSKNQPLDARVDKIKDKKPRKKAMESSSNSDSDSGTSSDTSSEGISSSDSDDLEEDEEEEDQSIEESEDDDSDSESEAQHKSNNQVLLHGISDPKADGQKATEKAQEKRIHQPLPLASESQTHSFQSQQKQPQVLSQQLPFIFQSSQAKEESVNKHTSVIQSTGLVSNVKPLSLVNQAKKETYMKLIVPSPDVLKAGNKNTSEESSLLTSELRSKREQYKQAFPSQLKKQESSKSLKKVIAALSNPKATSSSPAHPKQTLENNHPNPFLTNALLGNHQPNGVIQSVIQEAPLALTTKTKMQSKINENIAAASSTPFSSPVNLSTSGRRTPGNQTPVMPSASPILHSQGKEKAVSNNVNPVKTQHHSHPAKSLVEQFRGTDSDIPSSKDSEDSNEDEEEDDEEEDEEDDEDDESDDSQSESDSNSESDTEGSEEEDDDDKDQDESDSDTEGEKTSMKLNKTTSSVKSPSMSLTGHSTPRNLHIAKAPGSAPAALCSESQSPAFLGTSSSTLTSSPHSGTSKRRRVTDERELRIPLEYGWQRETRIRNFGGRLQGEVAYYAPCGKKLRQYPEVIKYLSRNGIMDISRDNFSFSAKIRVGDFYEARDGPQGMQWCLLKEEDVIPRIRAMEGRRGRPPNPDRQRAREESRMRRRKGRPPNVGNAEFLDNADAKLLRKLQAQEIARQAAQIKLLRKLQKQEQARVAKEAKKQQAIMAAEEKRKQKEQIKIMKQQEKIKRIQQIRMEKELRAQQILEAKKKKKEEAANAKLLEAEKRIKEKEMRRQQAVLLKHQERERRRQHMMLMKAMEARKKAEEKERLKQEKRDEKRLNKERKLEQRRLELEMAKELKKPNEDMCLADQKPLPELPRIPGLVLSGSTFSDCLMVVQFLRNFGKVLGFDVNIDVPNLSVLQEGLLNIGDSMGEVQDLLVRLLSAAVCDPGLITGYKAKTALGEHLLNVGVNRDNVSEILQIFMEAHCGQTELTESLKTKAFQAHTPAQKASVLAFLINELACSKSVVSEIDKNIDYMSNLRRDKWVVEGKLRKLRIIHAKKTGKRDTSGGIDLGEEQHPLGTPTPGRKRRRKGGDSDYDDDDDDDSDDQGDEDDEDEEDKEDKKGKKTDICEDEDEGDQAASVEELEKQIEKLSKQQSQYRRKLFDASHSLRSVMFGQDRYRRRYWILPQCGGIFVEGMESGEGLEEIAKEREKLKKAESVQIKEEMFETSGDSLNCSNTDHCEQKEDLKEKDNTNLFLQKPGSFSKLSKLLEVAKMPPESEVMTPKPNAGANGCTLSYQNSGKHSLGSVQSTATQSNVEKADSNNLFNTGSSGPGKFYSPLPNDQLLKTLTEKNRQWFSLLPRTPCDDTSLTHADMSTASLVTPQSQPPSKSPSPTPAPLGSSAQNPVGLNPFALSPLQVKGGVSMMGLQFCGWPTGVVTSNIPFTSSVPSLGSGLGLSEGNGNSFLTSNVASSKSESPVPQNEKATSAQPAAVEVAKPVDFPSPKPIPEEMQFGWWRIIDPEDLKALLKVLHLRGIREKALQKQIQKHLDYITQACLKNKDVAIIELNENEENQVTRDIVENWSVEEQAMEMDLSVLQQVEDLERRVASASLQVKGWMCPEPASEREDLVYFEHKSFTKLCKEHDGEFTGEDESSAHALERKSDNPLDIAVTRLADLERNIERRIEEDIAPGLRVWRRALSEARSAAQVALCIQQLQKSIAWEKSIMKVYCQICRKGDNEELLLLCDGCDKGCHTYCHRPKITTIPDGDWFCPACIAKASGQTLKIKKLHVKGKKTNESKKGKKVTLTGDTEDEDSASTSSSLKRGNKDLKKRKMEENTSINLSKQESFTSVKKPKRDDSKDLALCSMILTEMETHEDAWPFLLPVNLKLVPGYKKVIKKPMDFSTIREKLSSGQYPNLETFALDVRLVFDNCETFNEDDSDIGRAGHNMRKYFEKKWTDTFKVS
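AlphaScreen displacement: compounds (up to 110uM) incubated 30 min at room temperature with a preformed 50 nM BAZ2B/50 nM biotinylated H3K14Ac peptide complex in PBS pH 7.4 with Tween-20. Donor and acceptor beads at 10 ug/mL final added, 20 min light-protected before reading.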
Sfp inh – inhibitors of Bacillus subtilis Sfp phosphopantetheinyl transferase. Biochemical Sfp PPTase activity, qHTS. AID 1490. Potency, µM, without a hit: largest response in the series, negative = inhibition, hits mostly inhibitors. 310,000 compounds, 3.5% hits. Q9F4F7;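 note: the enzyme is Sfp with the accession as filed and its product quenches rhodamine fluorescence; 0% = enzyme reaction without inhibitor and -100% = no enzyme wells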
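Reaction rates are the 30-min fluorescence difference (ex 525, em 598 nm) in wells containing 15 nM Sfp, 5 uM rhodamine-CoA and 12.5 uM BHQ-2-YbbR at pH 7.6 with 10 mM MgCl2.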
PLK1 PBD block – inhibitors of human PLK1 polo-box domain binding. P53350. Plk1 PBD binding of FITC phosphopeptide, fluorescence polarization. Potency, µM, for the others: max response, negative = inhibition, actives largely listed as inhibitors. 360,000 compounds, 2.8% hits. AID 720504; note: series mostly up to about 57 µM; % is set by controls: 0 for no effect and ±100 for the full control effect; nearly all actives have a fitted effect of over 65% in size
HP1b chromo inh – blocks HP1-beta chromodomain binding to methylated histone tails. P83916. AlphaScreen HP1-beta / biotin-H3K9me3 peptide binding. Potency, µM (highest dose often 114 µM), inactives show top-dose activity change, negative = inhibition, hits mostly inhibitors. 390,000 compounds, 0.56% hits; note: nearly all actives have a fitted effect of over 70% in size
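AlphaScreen: HP1-beta (50 nM) preformed 30 min with biotin-H3(1-18)K9me3 peptide (50 nM) in PBS pH 7.4, 0.01% Tween-20. Compound added for 30 min at RT, then streptavidin donor/nickel chelate acceptor beads (10 ug/mL) for 30 min.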
G9a inh – inhibitors of human histone lysine methyltransferase G9a; Q96KQ7; G9a H3K9 monomethylation, AlphaScreen, 2 h; Potency, µM (titrated, usually from 102 µM), for inactives: top-dose activity, negative = inhibition, usual class: inhibitors; 350,000 compounds, 8.8% hits; note: % is set by controls: 0 for no effect and ±100 for the full control effect; nearly all actives have a fitted effect of over 75% in size
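G9a (20 nM) was preincubated 15 min with compound, then reacted 2 h at room temperature with 500 nM biotin-H3K9 peptide and 20 µM SAM. Monomethyl-H3K9 detected by AlphaScreen using anti-H3K9me1 antibody.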
JMJD2A Tudor inh – JMJD2A Tudor domain (human) inhibition; O75164; AlphaScreen JMJD2A-Tudor / H3K4me3 peptide binding; Potency, µM (titrated, usually from 114 µM), for the others: at the top dose activity change, negative = inhibition, hits mostly inhibitors; 390,000 compounds, 4.4% hits; note: % is set by controls: 0 for no effect and ±100 for the full control effect; nearly all actives have a fitted effect of over 50% in size
The depositor's hits bear a star; ? = inconclusive; / = not tested or not shown; ! = not active in a repeat; [ ] = remark or other dose. This is a sample that favours compounds with a hit; in the whole collection about 12% have one here. Calls come from the whole dose curve; as a rule, active = well fitted curve in the direction sought with a large enough effect; inconclusive = small, poorly fitted or top-dose-only effect, or another doubt; inactive = no such curve, though single readings can be large; an effect the other way counts as inactive or inconclusive. Potency is the fitted concentration of half-maximal effect.

SMILES	BAZ2B block	Sfp inh	PLK1 PBD block	HP1b chromo inh	G9a inh	JMJD2A Tudor inh
CCOC(=O)c1c2c(n(-c3ccc(OC)cc3)c1C)C(=O)C(=O)c1ccccc1-2	/	/	?	?	/	17.8µM*
S=C(c1cn(Cc2ccccc2)c2ccccc12)N1CCOCC1	?	14.0%	-9.1%	-12.9%	25.1µM*	?
O=C(NCCc1nc2ccccc2n1CCCOc1ccccc1Cl)C1CCCCC1	/	/	/	19.7%[57 µM]	/	-13.8%[57.1 µM]
CCc1nnc(NC(=O)c2ccc(S(=O)(=O)N3CCCCC3)cc2)s1	-1.3%	9.8%	-10.2%	-6.1%	-5.6%	-12.1%
COc1cc(NCCCC(C)N)c2ncccc2c1 (stereo not drawn)	31.6µM*	56.2µM*	-19.2%	-9.7%	?	22.4µM*
CC1(C)CC(=O)C=C(NC2=CC3OC(c4ccccc4)OCC3OC2=O)C1 (stereo not drawn)	-0.4%	28.2µM*	-14.6%	22.1%	?	-11.0%
COc1ccc(C)cc1NC(=O)Nc1ccccc1	-1.4%	-11.9%	-8.2%	6.5%	?	-24.0%
Cc1ccc(/C(O)=C2\C(=O)C(=O)N(c3cc(C)on3)C2c2cccc(Br)c2)cc1 (stereo not drawn)	21.2%	?	-13.1%	8.2%	26.0%[59 µM]	-17.8%
CCN1CCN(c2ccc(N=Cc3ccc(O)cc3O)cc2)CC1	31.6µM*	-1.6%	1.4%	?	/	?
C=CCNCCOc1ccccc1-c1ccccc1	6.4%	5.8%	-1.9%	45.7%	-1.0%[59 µM]	-6.1%
CC1=C(c2ccc(C)c(C)c2)S(=O)(=O)N=C1N1CCC(C(=O)NC(C)c2ccccc2)CC1 (stereo not drawn)	-8.8%	/	/	-17.3%	-0.7%[59 µM]	-13.3%
COCCSc1ccccc1C(=O)Nc1ccc(Br)cc1	-19.2%	-18.9%	2.7%	37.0%	20µM*	11.1%
Clc1ccc2nc(CN3CCCc4ccccc43)cn2c1	50.1µM*	-22.1%	-3.2%	-37.8%	?	50.1µM*
COc1ccc(CN(C)CC2CCCN(CCc3ccc(F)cc3)C2)cc1OC (stereo not drawn)	-14.4%	13.0%	-4.8%	22.2%	-7.3%	-5.1%
COC(=O)C1C(=O)C2=C(CC1C)NC(=O)CC2c1ccccc1 (stereo not drawn)	10.6%	-21.7%	2.2%	42.4%	19.4%[12.7 µM]	-4.1%
Cc1ccc2cccc(N=Cc3c(C)[nH]n(-c4ccccc4)c3=O)c2n1	-35.1%	-1.9%	-1.4%	-21.4%	10µM*	?
Cc1c(C(=O)N2CCOCC2)c(S(=O)(=O)Nc2ccc(Br)cc2F)c(C)n1C	-15.7%[57.1 µM]	16.9%	26.7µM*	-5.1%	3.0%	17.8µM*
CCCN(Cc1cccs1)C(=O)Nc1ccccc1C	3.6%	/	/	78.4%	-24.6%[59 µM]	40.4%
Cc1ccc(NC2=C/C(=N/S(=O)(=O)c3cccs3)c3ccccc3C2=O)cc1	?	-0.6%	-5.6%	?	2.82µM*	-28.0%[57.1 µM]
CCOC(=O)CSc1nnc(CCc2nc3ccccc3[nH]2)n1C	7.4%	7.1%	-11.9%	50.1%	10.6%[12.7 µM]	5.3%[57.1 µM]
CCn1cc(C(=O)N[C@H](C(=O)NCCCN2CCOCC2)C(C)C)c(=O)c2cc3c(cc21)OCO3	-14.0%	2.2%	-13.9%	21.1%	/	0.8%
CCN(CC)c1ccc(C=Nc2cc(C)cc(C)c2)c(O)c1	8.7%	-1.7%	-9.7%	-4.4%	8.91µM*	-19.7%
C#CCOCCOCCOCCNc1nc(N2CCN(C(=O)[C@H](CCC(=O)O)n3cc(C(N)CC(C)C)nn3)CC2)nc(N2CCN(C(=O)[C@H](CCC(=O)O)n3cc(C(N)CC(C)C)nn3)CC2)n1 (stereo partly drawn)	79.4µM*	0.3%	4.9%	22.9%	10.0%[12.7 µM]	79.4µM*
Cc1cc(C=O)c(C)n1-c1ccc(Cl)c(C(=O)O)c1	25.1µM*	-9.0%	10.6µM*	39.8µM*	12.6µM*	20µM*
COC(=O)[C@]1(CC(C)C)N[C@H](c2ccc(SC3CCCCC3)c(OC)c2)[C@@H]2C(=O)N(C)C(=O)[C@@H]21	-3.2%	/	-9.2%	30.7%	22.9%[2.33 µM]	-20.1%
SMILES	BAZ2B block	Sfp inh	PLK1 PBD block	HP1b chromo inh	G9a inh	JMJD2A Tudor inh
NC(N)=N/N=C/c1cc([N+](=O)[O-])ccc1O	-4.0%	6.1%	-5.6%	20.9%	0.6%	-16.9%
CN(C)CCn1nnnc1SCC1=C(C(=O)O)N2C(=O)[C@@H](NC(=O)Cc3csc(N)n3)[C@H]2SC1	50.1µM*	/	?	29.1%	15.8µM*	56.2µM*
O=C(CSc1nc2c(oc3ccccc32)c(=O)n1CC1CCCO1)NCc1ccccc1 (stereo not drawn)	-3.6%	/	-2.4%	39.5%	-32.4%	-14.9%
Nc1nonc1NC(=O)NN=C1CCCCC1	-5.8%	35.5µM*	-10.9%	43.5%	-0.2%	?
Clc1ccc(-c2nnnn2-c2ccc(Cl)cc2)cc1	9.9%	15.5%	-6.8%	54.8%	-2.4%	24.5%
CCCCN(C)CCn1c(=S)[nH]c2ccc(N3CCOCC3)cc2c1=O	3.0%	-15.1%	2.3%	17.8%	?	28.2µM*
CCn1c2ccccc2c2cc(CN3CCN(S(=O)(=O)CC)CC3)ccc21	20µM*	?	/	/	11.2µM*	/
CCN(c1ccccc1)S(=O)(=O)c1ccc(NC(=O)c2cc(=O)c3cc(C)cc(C)c3o2)cc1	-11.3%	/	/	17.0%	-1.9%[59 µM]	-3.1%
N/C(Cc1cccc2ccccc12)=N\OC(=O)c1ccc(Br)o1	-33.5%	-14.9%	/	/	44.7µM*	/
O=C(CSc1cccc[n+]1[O-])Nc1ccccc1C(F)(F)F	/	/	-10.7%	28.2%[57 µM]	/	3.4%
CCSc1oc(-c2cccs2)nc1S(=O)(=O)c1ccccc1	-2.5%	?	?	?	?	39.8µM*
CC(C)NC(=O)C1(C)CCN1C/C=C/c1ccccc1 (stereo not drawn)	/	/	-6.0%	/	/	/
CCOc1ncccc1C(=O)N1CCN(c2cccc(C)c2C)CC1	-1.4%	8.4%	-17.4%	6.8%	22.1%	-11.8%
Cc1ccc(S(=O)(=O)NN2Cc3ccccc3C2=N)cc1	/	?	-6.6%	34.7%	15.8µM*	-12.0%
CCOC(=O)c1[nH]n(-c2ccc(Cl)cc2)c(=O)c1C	?	-17.5%	-8.8%	?	?	70.8µM*
COc1cccc(C2C(C(C)=O)=C(O)C(=O)N2CCc2c[nH]c3ccccc23)c1 (stereo not drawn)	-31.3%	4.3%	-8.6%	-1.4%	-3.1%[59 µM]	?
CCN(CC)C(=O)C1=C(C)N(CCCOC)C(=O)C(CC(=O)NCCN2CCOCC2)C1 (stereo not drawn)	/	/	-16.9%	/	/	/
COC(=O)C(C(=O)OC)C1C=CCN(C(C)=O)C1 (stereo not drawn)	/	/	-5.0%	77.3%	/	-12.9%
CC(=O)c1ccc(Nc2ncnc3c2oc2ccccc23)cc1	?	-16.3%	1.2%	46.8%	79.4µM*	?
COc1ccc(Cl)cc1Nc1nc(-c2cccnc2)cs1	?	-9.5%	1.6%	26.0%	/	-13.0%
O=C1CC[C@@H](C(=O)N[C@@H](Cc2cnc[nH]2)C(=O)N[C@@H](Cc2c[nH]c3ccccc23)C(=O)N[C@@H](CO)C(=O)N[C@@H](Cc2ccc(O)cc2)C(=O)O)N1	/	27.0%	/	/	/	/
N#Cc1nccnc1S(=O)(=O)c1cccs1	-1.6%	7.08µM*	26.7µM*	11.6%	3.98µM*	-17.4%
Clc1ccc2nc(CN3CCCCC3)cn2c1	8.3%	-7.7%	-8.4%	30.5%	50.1µM*	-3.7%
